According to the supplement of paper PMC10849652:
Targets with a hit are over-represented here; the source holds about 8,800 in all. About 0.5% of all pairs of compound and target were hits.

Tests used:
Assay in all cases: log2 fold change, soluble protein after heating vs DMSO (PISA); higher = thermal stabilisation; K562 lysate, 10 uM; active = over 0.2 and 3.5 SD of the protein, either way, in both replicates (recomputed)
[1] = compound: C1=CC=C(C=C1)[C@H](COC2=CC3=C(C=C2)NC(=O)N3)NC(=O)C4=CC=CN(C4=O)CC5=CC(=C(C=C5)F)F
In short: (§1)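 Soluble protein was defined as the supernatant remaining after 21,000xg for 90 min, following pooling of heated aliquots and adjustment to 0.5% NP-40 at 4°C. Before that, crude K562 extract at 1 mg/mL protein in PBS pH 7.4 with 1 mM MgCl2 was treated with 10 μM compound for 30 min and heated for 3 min across 48°C-58°C. Quantification used TMTpro 16plex LC-MS/MS with channel sums equalised, and values are log-two fold changes in thermal stability relative to solvent controls from duplicates.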

[2] = compound: CC1=C(SC2=C1C(=N[C@H](C3=NN=C(N32)C)CC(=O)N)C4=CC=C(C=C4)Cl)C
In short: as §1

[3] = compound: CC1=C2C(=CC=C1)N=C(N(C2=O)C3=CC=CC=C3C)CN4C=NC5=C(N=CN=C54)N
In short: as §1

[4] = compound: Cc1sc2c(c1C)C(c1ccc(Cl)cc1)=N[C@@H](CC(=O)OC(C)(C)C)c1nnc(C)n1-2
In short: as §1

[5] = compound: c1ccc([C@@H]2C[C@H]2NC2CCNCC2)cc1
In short: as §1

Measured: log2 fold change

NBEAL2 (UniProt Q6ZNJ1)
inactive: [1] -0.047 | [2] 0.055 | [3] 0.015 | [4] -0.029 | [5] 0.044

NIPBL (UniProt Q6KC79)
inactive: [1] 0.003 | [2] -0.055 | [3] -0.001 | [4] -0.014 | [5] -0.01

PANK1 (UniProt Q8TE04)
Chain of UniProt Q8TE04 (Q8TE04 whole entry, looked up): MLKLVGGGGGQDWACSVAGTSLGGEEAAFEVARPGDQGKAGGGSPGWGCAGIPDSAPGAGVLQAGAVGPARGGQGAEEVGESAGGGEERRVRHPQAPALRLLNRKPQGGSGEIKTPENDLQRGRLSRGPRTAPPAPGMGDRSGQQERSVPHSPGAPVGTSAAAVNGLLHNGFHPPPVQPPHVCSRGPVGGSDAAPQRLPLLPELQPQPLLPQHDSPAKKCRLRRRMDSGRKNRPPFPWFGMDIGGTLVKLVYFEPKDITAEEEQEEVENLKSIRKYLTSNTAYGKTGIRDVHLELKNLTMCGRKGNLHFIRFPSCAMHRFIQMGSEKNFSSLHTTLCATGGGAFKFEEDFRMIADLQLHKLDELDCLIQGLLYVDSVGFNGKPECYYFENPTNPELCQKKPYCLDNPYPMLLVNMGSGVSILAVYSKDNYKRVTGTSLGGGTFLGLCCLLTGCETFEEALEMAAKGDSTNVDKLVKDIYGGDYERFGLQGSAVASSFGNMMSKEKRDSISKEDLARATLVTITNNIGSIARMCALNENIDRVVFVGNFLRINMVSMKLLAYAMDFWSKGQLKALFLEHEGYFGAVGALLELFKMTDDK
inactive: [1] -0.071 | [2] -0.056 | [3] 0.178 | [4] -0.077 | [5] 0.076

MYH11 isoform 2 (UniProt P35749)
inactive: [1] 0.037 | [2] -0.021 | [3] 0.004 | [4] -0.065 | [5] 0.025

NUP205 (UniProt Q92621)
inactive: [1] -0.042 | [2] -0.019 | [3] 0.045 | [4] 0.006 | [5] -0.001

MTA3 (UniProt Q9BTC8)
Chain of UniProt Q9BTC8 (Q9BTC8 whole entry, looked up): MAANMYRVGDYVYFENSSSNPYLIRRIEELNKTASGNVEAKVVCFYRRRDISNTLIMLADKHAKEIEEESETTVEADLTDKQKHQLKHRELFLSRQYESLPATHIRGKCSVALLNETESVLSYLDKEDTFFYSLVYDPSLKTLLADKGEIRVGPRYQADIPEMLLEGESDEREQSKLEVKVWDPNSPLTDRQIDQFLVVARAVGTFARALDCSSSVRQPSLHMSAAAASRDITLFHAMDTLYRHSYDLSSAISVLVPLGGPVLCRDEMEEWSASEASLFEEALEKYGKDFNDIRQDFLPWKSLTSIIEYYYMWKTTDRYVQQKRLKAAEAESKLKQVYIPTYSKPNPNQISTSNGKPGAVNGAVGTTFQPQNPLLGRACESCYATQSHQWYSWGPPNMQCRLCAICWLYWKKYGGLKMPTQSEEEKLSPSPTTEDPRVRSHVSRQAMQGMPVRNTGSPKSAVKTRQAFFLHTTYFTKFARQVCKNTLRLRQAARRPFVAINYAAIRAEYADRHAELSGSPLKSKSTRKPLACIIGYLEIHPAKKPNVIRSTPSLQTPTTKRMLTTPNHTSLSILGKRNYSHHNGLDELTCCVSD
inactive: [1] -0.006 | [2] -0.047 | [3] 0.002 | [4] 0.014 | [5] -0.001

PAK1 (UniProt Q13153)
Chain of UniProt Q13153 (Q13153 whole entry, looked up): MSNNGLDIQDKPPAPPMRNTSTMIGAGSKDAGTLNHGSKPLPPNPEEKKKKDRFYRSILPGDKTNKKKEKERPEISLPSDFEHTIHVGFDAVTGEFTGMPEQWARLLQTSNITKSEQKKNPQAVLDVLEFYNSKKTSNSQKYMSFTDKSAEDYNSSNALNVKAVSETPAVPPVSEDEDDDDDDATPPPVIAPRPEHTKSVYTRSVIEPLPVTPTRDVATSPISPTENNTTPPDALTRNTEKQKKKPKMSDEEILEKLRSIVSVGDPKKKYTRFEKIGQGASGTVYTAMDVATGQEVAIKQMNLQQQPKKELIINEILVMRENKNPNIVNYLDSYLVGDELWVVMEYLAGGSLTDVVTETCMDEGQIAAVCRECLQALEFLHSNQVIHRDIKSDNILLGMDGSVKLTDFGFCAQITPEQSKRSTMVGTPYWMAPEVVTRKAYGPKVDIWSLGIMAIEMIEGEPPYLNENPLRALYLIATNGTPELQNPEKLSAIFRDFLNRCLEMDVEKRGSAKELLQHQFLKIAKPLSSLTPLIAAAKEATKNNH
inactive: [1] 0.029 | [2] -0.009 | [3] -0.011 | [4] 0.015 | [5] -0.126

OLA1 (UniProt Q9NTK5)
inactive: [1] -0.001 | [2] 0.04 | [3] 0 | [4] 0.011 | [5] 0.022

NUDT5 (UniProt Q9UKK9)
inactive: [1] 0.053 | [2] -0.126 | [3] -0.012 | [4] -0.097 | [5] -0.158

NNMT (UniProt P40261)
inactive: [1] 0.003 | [2] 0.05 | [3] 0.027 | [4] -0.011 | [5] -0.027

NAP1L5 (UniProt Q96NT1)
Chain of UniProt Q96NT1 (Q96NT1 whole entry, looked up): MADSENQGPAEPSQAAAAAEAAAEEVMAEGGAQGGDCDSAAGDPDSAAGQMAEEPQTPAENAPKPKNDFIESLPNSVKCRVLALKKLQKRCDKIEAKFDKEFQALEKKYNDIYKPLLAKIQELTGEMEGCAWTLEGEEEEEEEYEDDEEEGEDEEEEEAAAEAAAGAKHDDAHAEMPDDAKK
inactive: [1] 0.082 | [2] -0.023 | [3] -0.028 | [4] -0.082 | [5] 0.304

NEBL isoform 2 (UniProt O76041)
Chain of UniProt O76041 (O76041 whole entry, looked up): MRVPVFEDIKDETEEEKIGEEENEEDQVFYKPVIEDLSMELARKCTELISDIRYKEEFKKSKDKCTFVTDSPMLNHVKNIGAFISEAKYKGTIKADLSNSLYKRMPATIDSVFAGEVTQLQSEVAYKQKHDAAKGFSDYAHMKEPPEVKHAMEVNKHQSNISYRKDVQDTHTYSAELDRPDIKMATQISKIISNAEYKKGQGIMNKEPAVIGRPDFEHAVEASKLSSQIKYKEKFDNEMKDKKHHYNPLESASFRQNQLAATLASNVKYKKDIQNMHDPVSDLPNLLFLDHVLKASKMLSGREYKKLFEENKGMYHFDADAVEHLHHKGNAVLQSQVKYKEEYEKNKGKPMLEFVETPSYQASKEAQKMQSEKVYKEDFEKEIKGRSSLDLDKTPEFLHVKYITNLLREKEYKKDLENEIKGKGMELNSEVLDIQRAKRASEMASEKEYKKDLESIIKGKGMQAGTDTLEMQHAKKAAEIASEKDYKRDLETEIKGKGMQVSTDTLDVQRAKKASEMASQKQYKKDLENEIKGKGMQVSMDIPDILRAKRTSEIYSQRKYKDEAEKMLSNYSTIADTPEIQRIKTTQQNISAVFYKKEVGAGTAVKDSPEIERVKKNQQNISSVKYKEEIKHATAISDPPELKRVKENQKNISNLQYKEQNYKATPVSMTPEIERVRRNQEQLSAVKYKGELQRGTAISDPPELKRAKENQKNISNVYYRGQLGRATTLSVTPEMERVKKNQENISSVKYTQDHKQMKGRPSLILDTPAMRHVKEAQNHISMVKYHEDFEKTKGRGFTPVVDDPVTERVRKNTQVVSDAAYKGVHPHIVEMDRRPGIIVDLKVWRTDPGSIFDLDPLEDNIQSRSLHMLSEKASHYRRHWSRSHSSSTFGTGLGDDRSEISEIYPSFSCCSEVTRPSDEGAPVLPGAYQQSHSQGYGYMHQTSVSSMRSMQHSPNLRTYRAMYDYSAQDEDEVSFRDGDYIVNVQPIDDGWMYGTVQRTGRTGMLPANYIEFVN
inactive: [1] -0.025 | [2] -0.102 | [3] 0.018 | [4] -0.07 | [5] -0.094

NFATC4 isoform 2 (UniProt Q14934)
Chain of UniProt Q14934 (Q14934 whole entry, looked up): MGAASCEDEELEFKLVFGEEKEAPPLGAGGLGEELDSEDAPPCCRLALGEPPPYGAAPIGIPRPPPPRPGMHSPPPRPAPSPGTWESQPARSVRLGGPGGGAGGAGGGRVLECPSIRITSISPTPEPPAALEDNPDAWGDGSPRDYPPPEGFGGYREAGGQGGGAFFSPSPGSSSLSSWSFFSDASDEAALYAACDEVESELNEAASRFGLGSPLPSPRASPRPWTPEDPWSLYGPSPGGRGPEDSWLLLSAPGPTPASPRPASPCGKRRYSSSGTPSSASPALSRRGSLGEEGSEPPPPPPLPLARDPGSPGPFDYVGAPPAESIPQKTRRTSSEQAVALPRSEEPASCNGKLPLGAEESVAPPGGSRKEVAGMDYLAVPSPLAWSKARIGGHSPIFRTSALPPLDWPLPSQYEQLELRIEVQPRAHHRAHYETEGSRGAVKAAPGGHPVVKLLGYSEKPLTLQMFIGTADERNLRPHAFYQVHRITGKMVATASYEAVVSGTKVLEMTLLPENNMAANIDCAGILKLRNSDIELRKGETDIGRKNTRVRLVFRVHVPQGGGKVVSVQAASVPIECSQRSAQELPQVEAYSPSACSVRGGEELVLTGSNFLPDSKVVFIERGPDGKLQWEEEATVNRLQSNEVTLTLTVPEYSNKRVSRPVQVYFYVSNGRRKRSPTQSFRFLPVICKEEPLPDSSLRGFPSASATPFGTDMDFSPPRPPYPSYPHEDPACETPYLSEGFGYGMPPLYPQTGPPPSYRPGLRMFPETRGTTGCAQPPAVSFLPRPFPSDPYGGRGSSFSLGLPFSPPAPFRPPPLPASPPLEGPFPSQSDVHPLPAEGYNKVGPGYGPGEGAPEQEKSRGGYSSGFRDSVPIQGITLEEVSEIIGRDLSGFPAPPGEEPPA
inactive: [1] -0.077 | [2] 0.015 | [3] 0 | [4] -0.112 | [5] -0.197

PAN2 isoform 2 (UniProt Q504Q3)
Chain of UniProt Q504Q3 (Q504Q3 whole entry, looked up): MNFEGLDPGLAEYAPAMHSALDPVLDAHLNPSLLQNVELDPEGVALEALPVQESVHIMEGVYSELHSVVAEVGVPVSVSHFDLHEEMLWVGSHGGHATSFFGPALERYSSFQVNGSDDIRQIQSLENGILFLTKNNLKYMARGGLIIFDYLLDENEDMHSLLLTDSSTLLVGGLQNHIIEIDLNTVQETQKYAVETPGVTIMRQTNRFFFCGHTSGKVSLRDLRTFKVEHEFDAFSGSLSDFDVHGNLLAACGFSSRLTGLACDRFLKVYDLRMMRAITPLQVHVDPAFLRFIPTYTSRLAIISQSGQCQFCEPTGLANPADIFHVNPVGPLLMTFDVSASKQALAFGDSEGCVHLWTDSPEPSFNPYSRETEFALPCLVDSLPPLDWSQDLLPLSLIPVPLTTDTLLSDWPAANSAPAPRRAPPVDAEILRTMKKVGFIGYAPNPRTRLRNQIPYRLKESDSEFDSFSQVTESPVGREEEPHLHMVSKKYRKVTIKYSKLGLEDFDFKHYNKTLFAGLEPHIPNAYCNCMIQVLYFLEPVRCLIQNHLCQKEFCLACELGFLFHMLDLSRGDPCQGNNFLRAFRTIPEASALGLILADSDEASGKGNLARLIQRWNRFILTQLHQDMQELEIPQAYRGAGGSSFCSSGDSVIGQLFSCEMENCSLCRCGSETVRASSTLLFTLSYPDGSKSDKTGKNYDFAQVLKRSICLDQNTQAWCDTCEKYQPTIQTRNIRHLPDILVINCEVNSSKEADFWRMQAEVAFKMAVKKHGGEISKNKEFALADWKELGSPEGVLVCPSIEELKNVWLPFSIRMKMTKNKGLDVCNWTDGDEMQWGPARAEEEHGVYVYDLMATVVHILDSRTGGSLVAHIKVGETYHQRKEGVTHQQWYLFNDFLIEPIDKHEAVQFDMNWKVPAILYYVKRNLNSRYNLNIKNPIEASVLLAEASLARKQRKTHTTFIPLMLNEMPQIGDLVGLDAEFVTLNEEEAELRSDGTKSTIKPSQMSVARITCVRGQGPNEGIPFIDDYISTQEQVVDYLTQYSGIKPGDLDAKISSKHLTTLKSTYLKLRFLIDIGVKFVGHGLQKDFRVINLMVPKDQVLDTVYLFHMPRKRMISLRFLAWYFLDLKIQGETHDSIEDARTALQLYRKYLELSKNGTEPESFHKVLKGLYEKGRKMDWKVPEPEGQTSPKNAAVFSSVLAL
inactive: [1] -0.108 | [2] 0.086 | [3] -0.004 | [4] -0.044 | [5] 0.007

OGFOD2 (UniProt Q6N063)
inactive: [1] -0.079 | [2] 0.049 | [3] -0.07 | [4] 0.033 | [5] 0.076

NAA35 (UniProt Q5VZE5)
inactive: [1] 0.004 | [2] 0.066 | [3] -0.023 | [4] -0.002 | [5] 0.086
